# HT1080 IDH1KD tx: toxicity to HT-1080 IDH1 knockdown cells (counter line); 360,000 tested, 2% active; AID 686971; HT-1080 IDH1 knockdown viability, ATP luminescence, 48 h; Potency, µM (series often up to 46.1 µM), without a hit: at the top dose activity, negative = toxicity, usual class: cytotoxic;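 note: 0% = DMSO wells and -100% = cell-free medium wells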
#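 HT-1080-IDH1KD cells (IDH1 knocked down), 750/well in RPMI with 5% FBS, treated with compound 48 h at 37 degrees C. Viability by CellTiter-Glo luminescence, normalised to DMSO and no-cell wells; concentration-response curves classed.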
# TDP1 cell CPT: DT40-hTDP1 cell growth loss with CPT; chicken DT40 Tdp1-/-;hTDP1 cells + 20 nM CPT, ATP luminescence, 48 h; Potency, µM (series often up to 46.2 µM), inactives show at the highest dose activity change, negative = growth inhibition, most hits filed as inhibitors; 420,000 tested, 12% active; note: nearly all actives have a fitted effect of over 55% in size
#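 Chicken DT40 Tdp1-/- cells stably complemented with human TDP1 were seeded at 400 cells/well in medium containing 20 nM camptothecin, exposed to pin-transferred compounds, and grown at 37 °C for at least 48 hr. Viability was read as ATP luminescence.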
# KB-3-1 tox: KB-3-1 parental cell cytotoxicity | KB-3-1 viability, CellTiter-Glo ATP luminescence, 72 h | Potency, µM (doses to about 46.1 µM), usual class: cytotoxic | 400,000 tested, 1.4% active | AID 1347075; note: nearly all actives have a fitted effect of over 60% in size
#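 Cells are dispensed, compounds pinned in, plates held at 37 °C for 72 h, then CellTiter-Glo is added and luminescence read after 10 minutes. Cell line: parental KB-3-1 in phenol-red-free DMEM, 10% FBS.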
# DT40 TDP1 no CPT: qHTS for Inhibitors of human tyrosyl-DNA phosphodiesterase 1 (TDP1): qHTS in cells in absence of CPT; DT40 Tdp1-/- hTDP1 cells, no CPT, ATP luminescence, 48 h; Potency, µM (series often up to 46.2 µM), for the others: at the top dose activity change, negative = growth inhibition, actives largely listed as inhibitors; 420,000 tested, 15% active; AID 686978, 2013; note: nearly all actives have a fitted effect of over 55% in size
#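 Luminescent ATP content (CellTiter-Glo) served as the growth readout. Knockout chicken DT40 cells expressing human TDP1 were exposed to compounds without camptothecin for a minimum 48 hr at 37 °C.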
# HT1080NT lethal: kills 2HG-producing HT-1080-NT fibrosarcoma cells. HT-1080-NT fibrosarcoma viability, CellTiter-Glo ATP luminescence, 48 h. Potency, µM (top dose mostly 46.1 µM), for inactives: at the highest dose activity, negative = less viability, most hits filed as cytotoxic. 360,000 tested, 1.6% active. AID 686970;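 note: NT is the 2HG producing partner of a matched IDH1 knockdown line; 0% = DMSO-treated cells and -100% = media-only wells without cells; nearly all actives have a fitted effect of over 55% in size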
#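 Compounds were tested in concentration-response format on HT-1080-NT cells for 48 hours at 37 degrees C. Cell viability came from CellTiter-Glo luminescence; curves were classified by r2, response magnitude and activity.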
# KB-V1 MDR tox: KB-V1 MDR subline cytotoxicity. KB-V1 MDR cells viability, CellTiter-Glo, 72 h. Potency, µM (top dose mostly 46.1 µM), actives largely listed as cytotoxic. 400,000 tested, 3.4% active. AID 1347076; note: nearly all actives have a fitted effect of over 60% in size
#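 Compound-treated KB-V1 multidrug-resistant cells, 72 h, 37 degrees C; viability by CellTiter-Glo. Fitted qHTS curves give the values.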
# Numbers without * were called inactive; i = inactive; ? = inconclusive; · = no result given; [ ] = remark or other dose. A selection: hits, their analogues and other compounds. The true share with any hit is near 19%. Calls come from the whole dose curve; as a rule, active = well fitted curve in the direction sought with a large enough effect; inconclusive = small, poorly fitted or top-dose-only effect, or another doubt; inactive = no such curve, though single readings can be large; an effect the other way counts as inactive or inconclusive. Unless noted, % is set by controls: 0 for no effect and ±100 for the full control effect; potency is the fitted concentration of half-maximal effect.
SMILES,HT1080 IDH1KD tx,TDP1 cell CPT,KB-3-1 tox,DT40 TDP1 no CPT,HT1080NT lethal,KB-V1 MDR tox
CC(NC(=O)CSc1n[nH]c(-c2ccccc2Cl)n1)c1nc2ccccc2n1C (stereo unspecified),·,-9.5%,i,-21.3%,·,i
NC(=O)Cn1nc(-c2ccccc2)nc1-c1ccccc1,-7.5%,13.1%,i,-8.3%,-11.5%,i
COc1ccc(NCc2ccc([N+](=O)[O-])s2)cc1,-24.5%,?,i,20.6µM*,-5.1%,i
COc1cccc(NC(=O)CN(C)C(=O)CC2Sc3ccccc3NC2=O)c1 (stereo unspecified),-10.7%,-4.9%,i,7.2%,3.0%,23.1µM*
Cc1cc(NC(=O)CSc2nc(C3CCCCC3)nc3ccccc23)no1,5.3%[9.24 µM],?,?,?,-1.2%,i
Cc1ccc2c(c1)N(C(=O)N1CCC(C(=O)NCc3ccccc3C)CC1)CC(C)O2 (stereo unspecified),·,20.6µM*,i,16.4µM*,·,i
COc1ccc(C=O)cc1COc1ccc(Cl)cc1[N+](=O)[O-],?,?,?,20.6µM*,-7.0%,?
Cn1c(=O)c2c(nc(CN3CCN(Cc4ccccc4)CC3)n2Cc2cccc(Cl)c2)n(C)c1=O,-10.0%,23.1µM*,?,16.4µM*,-18.9%,i
COc1ccccc1CC1CC(=O)N(c2ccc([N+](=O)[O-])cc2)C1=O (stereo unspecified),-2.7%,-3.6%,i,-22.6%,1.0%,i
Cc1cccc(OCC(=O)Nc2ccccc2C(=O)OCc2cc(=O)n3nc(C4CC4)sc3n2)c1,·,-16.3%,i,-16.9%,·,i
O=C(CSc1ccccc1)NCc1ccc2c(c1)CCN2C(=O)c1ccc(Cl)cc1,·,-11.6%,i,?,·,i
COCCn1ccc2c(OCC(=O)Nc3cccc(C(F)(F)F)c3)cccc2c1=O,·,?,i,23.1µM*,·,i
CCCN(Cc1cccs1)C(=O)Nc1cc(Cl)c(OC)cc1OC,·,?,i,?,·,i
Cn1c(=O)c2c(ncn2CC(COCc2ccc(Cl)cc2)OCc2ccc(Cl)cc2)n(C)c1=O (stereo unspecified),?,23.1µM*,?,14.6µM*,-20.0%,?
OCCCNc1ncnc2c1ncn2[C@H]1CN(Cc2ccco2)C[C@@H](CO)O1,25.9%,5.7%,i,-0.5%,27.7%,i
Cc1ccc(NC(=O)COC(=O)c2ccc([N+](=O)[O-])s2)c(C)c1,14.1%,-7.4%,i,21.0%,8.2%,i
CC(C)c1ccc(C2N3CC4(C)CN2CC(c2ccccc2)(C3)C4=O)cc1 (stereo unspecified),·,?,i,18.4µM*,·,i
Nc1nc(N)c(N=Nc2ccccc2)c(=O)[nH]1,?,20.6µM*,i,5.8µM*,-16.1%,i
COc1ccc(C)cc1N(C)C(=O)CCc1nc(-c2ccccc2F)no1,·,18.4µM*,i,?,·,i
CCCOc1ccc2[nH]c(C(=O)N/N=C/c3cc(OC)c(OC)c(OC)c3)cc2c1,10.2%,?,?,16.4µM*,8.1%,i
CCOC(=O)c1cccc(NC(=O)C2CCN(S(=O)(=O)c3c(C)noc3/C=C/c3ccc(C)cc3)CC2)c1,·,20.6µM*,?,11.6µM*,·,i
O=C(NCC(c1cccnc1)N1CCN(c2ccccc2F)CC1)OCc1ccccc1 (stereo unspecified),?,?,i,18.4µM*,-1.7%,i
COc1cc(/C=C/C(=O)NCC2CCCCC2)cc(OC)c1OC,6.7%,-2.3%,i,-19.1%,10.1%,i
Cc1ccc(C(C)C)c(OCC(=O)Nc2ccc3c(c2)nc(CCN2CCCCC2)n3C)c1,16.4µM*,?,i,?,20.6µM*,?
CSCCC(C(=O)Nc1c(C)cccc1C)n1c(-c2ccc(C(F)(F)F)cc2)nc2ccccc21 (stereo unspecified),-15.8%,-4.9%,i,6.0%,-2.9%,i
SMILES,HT1080 IDH1KD tx,TDP1 cell CPT,KB-3-1 tox,DT40 TDP1 no CPT,HT1080NT lethal,KB-V1 MDR tox
COc1ccc(NC(=O)CNc2ccccc2N2CCCC2=O)cc1S(=O)(=O)N1CCOCC1,14.5%,-0.8%,i,4.8%,12.3%,i
Cc1ccc(C(c2nnnn2Cc2ccccc2)N2CCN(Cc3ccccc3)CC2)cc1 (stereo unspecified),?,?,?,16.4µM*,-22.7%,i
CCOc1ccc(NC(=O)Cn2ccn(-c3ccc(F)c(F)c3)c(=O)c2=O)cc1,·,4.5%,·,-4.5%,·,·
O=C(CCS(=O)(=O)c1ccc(Cl)cc1)Nc1ccc(N2CCOCC2)cc1,6.6%,20.6µM*,i,14.6µM*,0.0%,i
COc1cc(OC)cc(C(=O)N/N=C\c2ccoc2)c1,5.8µM*,-9.3%,i,9.1%,3.66µM*,i
CCn1c(=N)n(CC(O)c2ccccc2)c2ccccc21 (stereo unspecified),-4.6%,-8.8%,i,-28.0%,0.7%,i
Cc1ccc(C(C)C)cc1OCC(=O)NC1CCCCCCC1,-5.5%,18.4µM*,i,?,-0.1%,?
COc1ccc(C(CCNC(C)c2ccccc2)c2ccc(F)cc2)cc1 (stereo unspecified),18.4µM*,7.31µM*,?,7.31µM*,?,11.6µM*
CS(=O)(=O)N(CC(=O)N1CCc2ccccc2C1)c1ccccc1Br,-7.7%,-13.6%,i,13.7%,8.5%,i
N#CCCN(NC(=O)OCc1ccccc1)C(=O)OCc1ccccc1,15.9%,-21.7%,i,-20.6%,?,i
O=C(C[C@H]1C[C@H](C(=O)N2CCCCC2)[C@@]2(CCc3ccccc3)c3[nH]c4cc(-c5ccco5)ccc4c3CCN2C1=O)NCc1ccco1,-5.6%,?,i,?,-7.8%,i
CNC(=O)C[C@H]1C(=O)N(C2CCCCC2)C[C@@H]1c1ccc(Br)cc1,0.6%,1.2%,i,-1.4%,3.1%,i
N#Cc1cccc(NC(=O)N2CCC3(CC2)CCN(C(=O)c2ccco2)CC3)c1,·,-16.0%,·,?,·,·
COc1ccc(-c2cc(=O)oc(-c3cccc(C)c3)n2)cc1,17.3%,?,i,18.4µM*,15.4%,i
O=C(Nc1cc(-c2ccccc2)nn1-c1ccccc1)c1ccccc1F,0.0%,?,i,?,-7.6%,i
CC1=C(C(=O)N(C)C)CC(CC(=O)NCCCCc2ccccc2)C(=O)N1Cc1ccccc1 (stereo unspecified),0.3%,?,i,?,-0.9%,?
